# NPR2 activator – GC-B (human) receptor activation. activation, % at 10 µM. 0.11% of 370,000 active. HEK293-GC-B cells, CNP EC30, cGMP TR-FRET; 0% at EC30 CNP, 100% saturating CNP;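 active means activation at 10 µM reaching about 35% in either raw or pattern-adjusted values, limit read from the data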
# APOBEC3G inh – blocks human APOBEC3G single-stranded DNA deamination; recombinant A3G, ssDNA deamination FAM/TAMRA fluorescence; 0.28% of 330,000 active; AID 493012; Q9HC16; inhibition, % at 20 µM;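 active means inhibition of at least 40% at 20 µM, with no more than 30% in the related APOBEC3A deaminase screen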;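 further: plate controls were DMSO wells with A3G for no effect and wells lacking A3G enzyme for full effect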
# A3A deaminase – inhibitors of human APOBEC3A DNA deaminase | recombinant A3A, FAM/TAMRA ssDNA deamination fluorescence | AID 493011 | inhibition, % at 20 µM | 0.41% of 330,000 active;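 active means at least 40% inhibition at 20 µM here, with at most 30% in a related deaminase screen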;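 further: plate controls were A3A with DMSO for no effect and wells lacking A3A enzyme for full effect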
# PfG6PD inh – PfG6PD (Plasmodium falciparum) enzyme inhibition; PfGluPho enzyme, NADPH resazurin-diaphorase fluorescence; inhibition, % at 20 µM; 0.78% of 350,000 active; AID 504690;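 active means inhibition reaching at least a set limit at 20 µM in the primary screen, cut at about 59% in these data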;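 further: 0% = DMSO wells with substrate and 100% = DMSO wells lacking glucose-6-phosphate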
# NPR1 activator – GC-A (human) enzyme activation; P16066; HEK293 GC-A cells, cGMP TR-FRET, EC30 ANP; 0% at EC30 ANP, 100% saturating ANP; activation, % at 10 µM; 0.14% of 370,000 active; AID 1671463; in the data active means activation above about 40%
# Neddylation inh – inhibitors of human cullin neddylation. 0.58% of 360,000 active. inhibition, % at 25 µM. AID 651699. TR-FRET cullin neddylation, biochemical; in the data active means inhibition above about 36%
# Target sequence (P61081 whole entry, looked up): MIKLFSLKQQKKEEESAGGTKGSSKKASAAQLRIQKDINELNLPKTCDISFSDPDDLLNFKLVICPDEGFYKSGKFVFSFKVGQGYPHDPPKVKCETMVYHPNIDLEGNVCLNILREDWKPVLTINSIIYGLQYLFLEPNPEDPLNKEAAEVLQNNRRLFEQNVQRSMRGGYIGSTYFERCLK
# Target sequence (Q13564 whole entry, looked up): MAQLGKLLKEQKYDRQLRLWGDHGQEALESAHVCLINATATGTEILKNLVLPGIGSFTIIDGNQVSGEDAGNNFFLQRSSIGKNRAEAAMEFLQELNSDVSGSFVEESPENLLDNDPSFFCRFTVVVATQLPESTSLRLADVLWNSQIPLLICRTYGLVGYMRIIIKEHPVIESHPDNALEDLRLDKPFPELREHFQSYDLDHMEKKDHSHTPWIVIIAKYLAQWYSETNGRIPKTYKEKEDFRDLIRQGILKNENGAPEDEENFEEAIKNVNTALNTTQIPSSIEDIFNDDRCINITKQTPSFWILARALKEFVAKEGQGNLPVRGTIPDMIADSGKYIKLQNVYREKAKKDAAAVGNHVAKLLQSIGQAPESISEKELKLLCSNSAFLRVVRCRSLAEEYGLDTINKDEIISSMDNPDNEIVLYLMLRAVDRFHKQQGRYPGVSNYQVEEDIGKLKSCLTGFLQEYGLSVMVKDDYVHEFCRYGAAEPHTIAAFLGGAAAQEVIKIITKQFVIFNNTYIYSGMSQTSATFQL
# Neddyl conf – confirmation of human cullin neddylation inhibitors | shares compounds with Neddylation inh | TR-FRET cullin neddylation biochemical assay | calls only at 25 µM | 13% of 1,800 active; in the data active means inhibition above about 40%;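 further: neddylation substrate is the cullin 1 ring ligase complex with SKP2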
# An asterisk follows results filed as active; i = inactive; . = not tested or not shown; + = active, no number; ! = a repeat was not active. Only some compounds are listed: those with a hit (about 2% of all), similar ones and a draw of the others.
SMILES,NPR2 activator,APOBEC3G inh,A3A deaminase,PfG6PD inh,NPR1 activator,Neddylation inh,Neddyl conf
CCCNC(=O)c1sc2c(c1C(=O)Nc1ccccn1)CCCC2,-5,-4,2,17,-5,44*,i
CC(C)[C@@H](CO)N1Cc2nnn(Cc3ccccc3)c2-c2ccccc2S1(=O)=O,9,.,.,.,3,.,.
Cc1cccc(OCC(=O)N/N=C/c2ccc(N(C)C)cc2)c1,1,-10,-5,0,-3,43*,+
c1csc(CNc2ncnc3ccc(-c4ccc5c(c4)OCO5)cc23)c1,32*!,1,3,6,2,.,.
CCN(CC)C(=O)CC[C@@H]1CC[C@]2(CCCN(C(=O)c3cccnc3)C2)O1,-4,.,.,.,3,.,.
Cc1ccc(NC(=O)C2CCN(c3nnc(-n4cccc4)s3)CC2)cc1C,-1,.,.,.,0,.,.
CN1CCCN(C(=O)C2CCCN(C(=O)c3ccc4c(c3)NC(=O)CS4)C2)CC1 (stereo unspecified),4,.,.,.,6,.,.
COc1ccccc1N=c1oc2cc(O)ccc2cc1C(N)=O,4,-2,6,-9,8,.,.
O=S1(=O)c2c(cccc2N2CC[C@@H](O)C2)O[C@H]2CCN1C2,4,.,.,.,-3,.,.
COc1ccc(C(=O)OC(C)CN2CCOCC2)cc1 (stereo unspecified),-1,-8,-2,6,7,-4,.
Cc1cc(=O)oc2cc(NC(=O)C(C)N3C(=O)C4CCCCC4C3=O)ccc12 (stereo unspecified),-4,-5,0,5,0,73*,.
NC(=O)COC(=O)c1ccccc1Nc1ccc(SC(F)F)cc1,2,-5,0,3,26,41*,i
Nc1c(C(=O)Nc2ccc3c(c2)OCCO3)nnn1Cc1ccc(F)cc1,-4,-5,-2,-6,-2,50*,i
Cc1cc(=O)oc2cc(OCC(=O)NC3(C#N)CCCCC3)c(Cl)cc12,-4,-14,-3,14,-10,40*,i
CCc1ccc(-c2ccc3nnc(SCC(N)=O)n3n2)cc1,2,-1,-2,8,4,44*,i
COC(=O)c1ccc2nc(-c3ccccc3)c(Cc3ccsc3)n2c1,15,.,.,.,13,18,.
c1cc2c3c(cccc3c1)NC1(CCC3(CC1)Nc1cccc4cccc(c14)N3)N2,-6,1,3,33,-41,58*,.
Cc1cc(Nc2cccc(Cl)c2)nc(NCc2ccccc2)n1,-1,-4,0,49,-7,45*,.
O=C1S/C(=C\c2ccc(N3CCOCC3)o2)C(=O)N1Cc1ccc(F)cc1,.,-2,-7,60*,.,-13,.
Cc1[nH]c2ccc(C(=O)OC(C)C(=O)N(C)c3ccccc3)cc2c1C (stereo unspecified),.,-3,-5,-5,.,41*,i
FC(F)C(F)(F)Oc1cccc(Nc2nccn3c(-c4ccc5ccccc5c4)cnc23)c1,-4,.,.,.,-4,.,.
O=c1c2ccccc2nc2ccc(NCc3ccco3)nn12,4,7,12,18,1,41*,i
COC(=O)[C@H](C(C)C)N1Cc2nnn(CC3CCCCC3)c2-c2cc(F)ccc2S1(=O)=O,11,.,.,.,0,.,.
COc1ccc(-c2nn(-c3ccccc3)cc2C(=O)O)cc1OC,1,-9,-3,-3,0,.,.
O=S(=O)(CC1NCc2cc(F)ccc21)NCc1ccccc1 (stereo unspecified),1,.,.,.,1,.,.
COc1cccc(/C=N/NC(=O)c2cc3c(OC)cccc3[nH]2)c1OC,2,-1,2,10,8,43*,i
CC(Oc1ccccc1)C(=O)N1CCN(c2ccc(N3CCCCC3)nn2)CC1 (stereo unspecified),-3,-1,0,3,-2,46*,.
Cc1ccc(S(=O)(=O)Nc2c(NC3CCCCC3)c3ccccc3oc2=O)cc1,-8,11,1,-1,-6,38,.

# Bioassay records (PubChem BioAssay)
